Among the data in PubChem BioAssay (Tox21) are Potency, outcome and PLD induction values, retold here.

Molecules are shown by their SMILES. Values without a mark were called inactive. Inconclusive results are not listed. Calls of active or inactive are those of the source. Unless noted, calls follow the shape of the dose curve; as a rule, active = well fitted curve in the direction sought with a large enough effect in the repeat runs; inconclusive = weak or mixed curves; inactive = no such curve, though single readings can be large; an effect the other way counts as inactive or inconclusive.

Assay [1] can be described thus: A CellTox Green Cytotoxicity Assay to monitor cytotoxicity in HEK293 cells - 32 hour (AID 1224881). Also: nearly all actives have a fitted effect of over 40% in size. In outline: (§1)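 Dead-cell fluorescence measured kinetically: asymmetric cyanine dye, HEK293, 600 cells/well, 5 h settle, 23 nL cpd/DMSO, 37 C, reads 0–40 h every 8 h.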
Assay [2] is described as follows: A CellTox Green Cytotoxicity Assay to monitor cytotoxicity in HepG2 cells - 0 hour (AID 1224882). Also: nearly all actives have a fitted effect of over 35% in size. In outline:
(§2)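 First, HepG2 cells (600/well) mixed with reagent were plated; second, after 5 h at 37 C they received compounds via pintool; third, fluorescence was measured at 0 h through 40 h at 8 h intervals.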

Assay [3] is described as follows: A CellTox Green Cytotoxicity Assay to monitor cytotoxicity in HepG2 cells - 32 hour (AID 1224883). Also: nearly all actives have a fitted effect of over 50% in size. In outline:
as §2

The nature of assay [4]: A CellTox Green Cytotoxicity Assay to monitor cytotoxicity in HEK293 cells - 8 hour (AID 1224884). Also: nearly all actives have a fitted effect of over 35% in size. In outline:
as §1

The nature of assay [5]: qHTS RealTime-Glo MT Cell Viability Assay in HepG2 cells - 16 hour (AID 1224885). Also: nearly all actives have a fitted effect of over 50% in size. In a few lines: (§3)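 Viability was tracked continuously by NanoLuc luminescence from prosubstrate reduced by living HepG2 cells, at successive time points over 40 h of compound exposure. Cells with reagent were preincubated 5 h at 37 °C before compound addition.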
Assay [6] can be described thus: qHTS RealTime-Glo MT Cell Viability Assay in HEK293 cells - 24 hour (AID 1224886). Also: top concentration of the series differs between compounds; nearly all actives have a fitted effect of over 50% in size. In outline: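 Viability tracked continuously by luminescence as live cells reduce a prosubstrate for NanoLuc; HEK293 cells preincubated 5 h, compound-treated at 37 C, and read at 0, 8, 16, 24, 32 and 40 h.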
Assay [7] is described as follows: qHTS RealTime-Glo MT Cell Viability Assay in HEK293 cells - 8 hour (AID 1224887). Also: top concentration of the series differs between compounds; nearly all actives have a fitted effect of over 50% in size. In a few lines:
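600 HEK293 cells per well, dispensed already mixed with RealTime-Glo MT reagents. Compound dosing came 5 h later. The same wells were read for luminescence at 0, 8, 16, 24, 32 and 40 h of exposure at 37 C.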

Assay [8] is described as follows: qHTS RealTime-Glo MT Cell Viability Assay in HepG2 cells - 0 hour (AID 1224889). Also: nearly all actives have a fitted effect of over 50% in size. In outline: as §3
Assay [9] is described as follows: A CellTox Green Cytotoxicity Assay to monitor cytotoxicity in HepG2 cells - 8 hour (AID 1224890). Also: nearly all actives have a fitted effect of over 45% in size. In a few lines:
as §2

Assay [10] in a line: qHTS assay to identify small molecule antagonists of the estrogen receptor alpha (ER-alpha) signaling pathway using the BG1 cell line in the presence of 0.1 nM 17-beta-estradiol - cell viability counter screen (AID 1259241). Also: nearly all actives have a fitted effect of over 40% in size. Also: potency is read from the fitted curve at half-maximal effect. In a few lines: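 VM7Luc4E2, 4,000 cells/well, phenol red-free medium + 10% charcoal-stripped FBS; 24 hr plating; cpd + 0.1 nM E2 final, 22 hr 37C/5% CO2; CellTiter-Fluor 30 min, fluorescence.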

Assay [11] is described as follows: qHTS assay to identify small molecule antagonists of the androgen receptor (AR) signaling pathway using the MDA cell line in the presence of 0.5 nM R1881 - cell viability counter screen (AID 1259242). Also: nearly all actives have a fitted effect of over 45% in size. Also: potency is read from the fitted curve at half-maximal effect. In outline: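 qHTS format. MDA-kb2 (MMTV-luc, AR/GR responsive) + cpd + 0.5 nM R1881 final, 16 hr 37C/0% CO2 → CellTiter-Fluor 30 min → fluorescence intensity.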

Assay [12] has as its target Estrogen receptor (Homo sapiens) (UniProt P03372). Kind of assay: qHTS assay to identify small molecule antagonists of the estrogen receptor alpha (ER-alpha) signaling pathway using the BG1 cell line in the presence of 0.1 nM 17-beta-estradiol (AID 1259244). Also: nearly all actives have a fitted effect of over 50% in size. In a few lines:
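Reporter is a stably transfected luciferase under four estrogen responsive elements in VM7Luc4E2 cells expressing native full-length ER-alpha; inhibition of 0.1 nM (final) 17beta-estradiol-driven signal over 22 h is read by luminescence.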

A short description of assay [13]: qHTS assay to identify small molecule HDAC inhibitors (AID 1259364).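 Also: wild-type HCT-116 cells with endogenous class I/II HDAC activity; top concentration of the series differs between compounds; nearly all actives have a fitted effect of over 45% in size.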 In a few lines: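 Quantitative high-throughput format: overnight-seeded HCT-116 cells got compounds for 2 hr at 37C; HDAC-Glo I/II reagent added, 30 min RT, luminescence measured.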
Assay [14] is described as follows: qHTS assay to identify small molecule HDAC inhibitors - cell viability counter screen (AID 1259365). In a few lines: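 Luminescence from CellTiter-Glo, developed 30min at room temperature, reports viability of wild-type HCT-116 cells treated 2hr with compounds at 37 C and 5% CO2 after overnight plating.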
The nature of assay [15]: qHTS assay to identify small molecule agonists of the sonic hedgehog signaling (Shh) pathway - cell viability counter screen (AID 1259366). Also: nearly all actives have a fitted effect of over 50% in size. Also: potency is read from the fitted curve at half-maximal effect. In outline: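 Cytotoxicity counter screen run in the same wells as the Shh reporter assay. NIH/3T3 cells carrying a Gli1 response element–driven luciferase were treated with DMSO-dissolved compounds for 24hr, and live-cell protease activity was measured with CellTiter-Fluor.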

Assay [16] can be described thus: qHTS assay to identify small molecule antagonists of the sonic hedgehog signaling (Shh) pathway - cell viability counter screen (AID 1259367). Also: nearly all actives have a fitted effect of over 55% in size. In a few lines:
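Fluorescence read-out (CellTiter-Fluor, 1 hr at 37C) taken after 23 hr compound treatment of 3T3 Gli1-Luc cells stimulated with conditioned medium. Cells were seeded at 2,000 per well and pre-incubated 4 hr.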

The nature of assay [17]: qHTS assay to identify small molecule agonists of the sonic hedgehog signaling (Shh) pathway (AID 1259368; calls by dose curve;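 also: NIH/3T3-derived 3T3Gli1-Luc cells carrying a stable Gli1-driven firefly luciferase reporter; series mostly up to about 92 µM; nearly all actives have a fitted effect of over 15% in size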). In outline:
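Quantitative high-throughput format using a Gli1-driven firefly luciferase reporter line derived from NIH/3T3 cells. After a 24 hr compound treatment at 37 C and 5% CO2, luminescence reported Gli1 response element activity.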

The nature of assay [18]: A CellTox Green Cytotoxicity Assay to monitor cytotoxicity in HEK293 cells - 16 hour (AID 1224888). Also: nearly all actives have a fitted effect of over 35% in size. In outline:
as §1

Assay [19] deals with Androgen receptor (Homo sapiens) (UniProt P10275). The assay can be described thus: qHTS assay to identify small molecule antagonists of the androgen receptor (AR) signaling pathway using the MDA cell line in the presence of 0.5 nM R1881 (AID 1259243). Also: nearly all actives have a fitted effect of over 50% in size. In a few lines:
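Antagonist mode quantitative HTS in MDA-kb2 MMTV-luciferase cells, agonist R1881 at 0.5 nM final, 16 hr exposure at 37C and 0% CO2, luminescent detection.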

Assay [20] is described as follows: qHTS assay to identify small molecule phospholipidosis (PLD) inducers (AID 1259344; active = well fitted curve in the direction sought with a large enough effect; an effect the other way counts as inactive or inconclusive). In a few lines: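 Read-out is LipidTOX Red fluorescence (ex 595/em 615) imaged in HepG2 cells after 24 h compound exposure at 37 C, with Hoechst nuclear counterstain (ex 352/em 461) allowing per-cell normalisation.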
% is scaled to controls: 0 for no effect and ±100 for the full control effect.

Chain of Estrogen receptor (Homo sapiens) (P03372 whole entry, looked up): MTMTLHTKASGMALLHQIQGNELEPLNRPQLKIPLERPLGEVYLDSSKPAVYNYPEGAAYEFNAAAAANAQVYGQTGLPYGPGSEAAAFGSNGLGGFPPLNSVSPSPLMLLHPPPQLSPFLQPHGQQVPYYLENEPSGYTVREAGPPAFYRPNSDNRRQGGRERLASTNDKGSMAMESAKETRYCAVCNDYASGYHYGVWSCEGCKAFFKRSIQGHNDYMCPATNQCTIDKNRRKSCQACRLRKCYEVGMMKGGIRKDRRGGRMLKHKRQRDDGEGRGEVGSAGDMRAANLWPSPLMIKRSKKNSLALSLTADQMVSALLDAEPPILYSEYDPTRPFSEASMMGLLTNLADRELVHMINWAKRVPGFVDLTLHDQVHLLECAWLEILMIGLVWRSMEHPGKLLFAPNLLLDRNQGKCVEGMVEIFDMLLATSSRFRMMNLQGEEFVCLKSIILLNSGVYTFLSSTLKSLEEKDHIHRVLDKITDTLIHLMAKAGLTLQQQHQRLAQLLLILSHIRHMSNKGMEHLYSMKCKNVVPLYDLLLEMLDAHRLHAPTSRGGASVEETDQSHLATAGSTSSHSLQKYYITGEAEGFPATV
Chain of Androgen receptor (Homo sapiens) (P10275 whole entry, looked up): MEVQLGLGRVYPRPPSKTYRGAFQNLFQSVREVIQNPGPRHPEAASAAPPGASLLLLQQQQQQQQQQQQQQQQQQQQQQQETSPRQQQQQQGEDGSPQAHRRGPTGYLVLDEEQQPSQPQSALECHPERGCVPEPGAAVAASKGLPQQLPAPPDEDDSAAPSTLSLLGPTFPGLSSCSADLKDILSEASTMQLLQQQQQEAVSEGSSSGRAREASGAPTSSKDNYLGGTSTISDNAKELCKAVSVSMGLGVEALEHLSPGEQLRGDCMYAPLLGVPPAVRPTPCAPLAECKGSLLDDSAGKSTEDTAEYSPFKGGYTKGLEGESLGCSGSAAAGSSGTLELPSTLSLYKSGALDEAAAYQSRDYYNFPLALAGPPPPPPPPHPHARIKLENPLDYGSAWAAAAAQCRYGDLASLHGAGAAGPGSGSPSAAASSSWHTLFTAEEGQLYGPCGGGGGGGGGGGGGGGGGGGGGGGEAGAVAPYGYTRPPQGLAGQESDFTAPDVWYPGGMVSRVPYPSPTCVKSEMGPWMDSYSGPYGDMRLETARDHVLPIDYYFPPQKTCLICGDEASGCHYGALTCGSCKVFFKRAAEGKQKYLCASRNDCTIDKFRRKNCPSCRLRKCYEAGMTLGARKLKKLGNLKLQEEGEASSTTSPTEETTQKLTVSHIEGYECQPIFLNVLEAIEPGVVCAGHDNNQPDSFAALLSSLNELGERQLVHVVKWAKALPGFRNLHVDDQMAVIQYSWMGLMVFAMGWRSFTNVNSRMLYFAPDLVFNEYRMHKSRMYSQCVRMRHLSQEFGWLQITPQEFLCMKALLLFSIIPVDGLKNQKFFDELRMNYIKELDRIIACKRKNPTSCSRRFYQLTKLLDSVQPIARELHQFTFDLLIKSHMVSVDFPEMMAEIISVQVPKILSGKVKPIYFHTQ

Consider `CCCc1ccccc1`, for which the Potency result in [1], in assay [2], in assay [3], in assay [4], in assay [5] and in assay [6] was “inactive” in each case. Further, the Potency entry in assay [7], in assay [8], in [9], in [10], in assay [11] and in [12] was “inactive” in each case. Also, the Potency result in assay [13], in [15] and in assay [16] was “inactive” throughout. Besides, the compound was called inactive in assay [14] and in assay [17].
As for `Cc1cc(C)c(S(=O)(=O)O)cc1N=Nc1cc(S(=O)(=O)O)c2ccccc2c1O`, the Potency result in [1], in assay [2], in assay [3], in [4], in [5] and in [18] was “inactive” in each case. Moreover, the Potency result in [8], in [9], in assay [19] and in [13] was “inactive” each time. Also, the Potency in assay [10] is 54.5 µM (active); in assay [11], 61.1 µM (active); in [15], 27.3 µM (active). Moreover, the compound was called inactive in [14] and in assay [17].
In the case of `CN(c1nccc(=O)[nH]1)C1CCN(c2nc3ccccc3n2Cc2ccc(F)cc2)CC1`, the Potency entry in assay [1], in assay [2], in [3], in assay [4], in assay [8] and in assay [9] was “inactive” each time. Further, the Potency result in assay [10], in assay [11], in assay [12], in assay [20] and in assay [15] was “inactive” each time. In addition, the compound was called inactive in [14] and in assay [17].
For the compound `CCN(CC)C(C)CN1c2ccccc2Sc2ccccc21` (stereo unspecified), the Potency result in assay [1], in [2], in assay [3], in assay [5], in [7] and in [18] was “inactive” throughout. Besides, the Potency result in [8], in assay [9], in assay [10], in assay [11], in assay [12] and in [20] was “inactive” each time. Moreover, the Potency result in assay [13], in [15] and in assay [16] was “inactive” each time. Moreover, the outcome in [14] and in assay [17] was inactive.
For the compound `O=C(NN1CCCC1)NS(=O)(=O)c1ccc(Cl)cc1`, the Potency entry in assay [1], in [2], in assay [3], in [4], in assay [6] and in assay [7] was “inactive” throughout. Moreover, the Potency entry in assay [8], in assay [9], in assay [10], in assay [11], in assay [12] and in assay [13] was “inactive” in each case. Moreover, the Potency result in assay [15] and in [16] was “inactive” in each case. In addition, the PLD induction in [20] is 14% [at 7.66 µM]. In addition, the call in assay [14] and in assay [17] was inactive.
For `C[C@H](CCC(=O)O)[C@H]1CC[C@H]2[C@@H]3[C@H](O)C[C@@H]4C[C@H](O)CC[C@]4(C)[C@H]3CC[C@]12C`, the Potency result in [1], in [2], in assay [3], in assay [4], in assay [7] and in assay [18] was “inactive” in each case. The Potency entry in [8], in assay [10], in [11], in [12], in [20] and in [13] was “inactive” in each case. Further, the Potency entry in assay [15] was “inactive”. The compound was classed as inactive in [14] and in [17].
`COc1ccc([C@@H]2Sc3ccccc3N(CCN(C)C)C(=O)[C@@H]2OC(C)=O)cc1`: the Potency result in assay [1], in [2], in [4], in assay [5], in assay [6] and in [7] was “inactive” throughout. The Potency result in assay [18], in assay [8], in assay [9], in [10], in assay [11] and in assay [20] was “inactive” in each case. For the same compound, the Potency entry in assay [13], in [15] and in [16] was “inactive” throughout. In addition, the compound was classed as inactive in [14] and in [17].
